Here are results for seven sequences from publication PMC7862700, “An all-to-all approach to the identification of sequence-specific readers for epigenetic DNA modifications on cytosine”.

Common to all, as to assay: DAPPL (digital affinity profiling via proximity ligation, sequencing); 10 mM Tris-HCl pH 7.5, 50 mM NaCl, 1 mM DTT, 4% glycerol, room temperature, 30 min; GST-TFs on glutathione beads, 16-mer random dsDNA library, 0.1% formaldehyde crosslink after washing; high values mean tight binding
Holding throughout (details): protein: recombinant; tags: N-terminal GST; dsDNA, one strand shown

Test [1] concerns the target T1, FLI1 (Homo sapiens, UniProt Q01543 1-452).
T1 sequence: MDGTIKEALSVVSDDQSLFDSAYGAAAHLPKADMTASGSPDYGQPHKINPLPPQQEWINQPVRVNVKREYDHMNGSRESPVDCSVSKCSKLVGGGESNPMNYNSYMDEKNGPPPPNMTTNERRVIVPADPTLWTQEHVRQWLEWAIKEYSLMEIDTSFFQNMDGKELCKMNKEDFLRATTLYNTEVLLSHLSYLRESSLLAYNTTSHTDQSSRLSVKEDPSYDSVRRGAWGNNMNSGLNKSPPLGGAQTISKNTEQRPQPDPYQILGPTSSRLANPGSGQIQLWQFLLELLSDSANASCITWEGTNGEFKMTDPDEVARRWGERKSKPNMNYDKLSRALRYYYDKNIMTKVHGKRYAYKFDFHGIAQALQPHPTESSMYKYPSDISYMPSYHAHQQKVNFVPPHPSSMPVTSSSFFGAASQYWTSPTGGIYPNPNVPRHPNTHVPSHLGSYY
The gist of the method: (§1)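 Human transcription factors carrying a GST fusion were produced in yeast, bound to glutathione beads, tagged with DNA barcodes and pooled together with a tag-only sample. Each pool was held with 200 nmole of a random double-stranded 16-mer DNA library in Tris/NaCl/DTT/glycerol buffer for 30 min at room temperature, then washed, crosslinked in 0.1% formaldehyde, proximity-ligated with BsaI/T4 ligase (1 h, 37 °C), PCR-amplified and sequenced on an Illumina NextSeq500. Binding signal is the read frequency of each hexamer for a given factor divided by its frequency in the tag-only sample.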

For test [2], the target named is T2, ELK1 (Homo sapiens, UniProt P19419 1-428).
T2 sequence: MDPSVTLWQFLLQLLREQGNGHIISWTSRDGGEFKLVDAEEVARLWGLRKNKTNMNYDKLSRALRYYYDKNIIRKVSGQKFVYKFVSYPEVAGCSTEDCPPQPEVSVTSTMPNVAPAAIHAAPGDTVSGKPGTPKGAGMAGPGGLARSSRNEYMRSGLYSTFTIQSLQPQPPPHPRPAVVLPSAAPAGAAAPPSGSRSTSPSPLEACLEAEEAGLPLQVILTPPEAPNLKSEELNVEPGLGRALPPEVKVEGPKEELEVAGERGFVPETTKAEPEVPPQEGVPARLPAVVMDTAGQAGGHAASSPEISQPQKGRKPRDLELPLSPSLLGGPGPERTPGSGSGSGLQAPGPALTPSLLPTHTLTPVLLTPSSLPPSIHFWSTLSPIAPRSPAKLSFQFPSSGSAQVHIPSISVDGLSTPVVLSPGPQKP
The method in brief: as §1

Test [3] has as its target T3, GABPA (Homo sapiens, UniProt Q06546 1-454).
T3 sequence: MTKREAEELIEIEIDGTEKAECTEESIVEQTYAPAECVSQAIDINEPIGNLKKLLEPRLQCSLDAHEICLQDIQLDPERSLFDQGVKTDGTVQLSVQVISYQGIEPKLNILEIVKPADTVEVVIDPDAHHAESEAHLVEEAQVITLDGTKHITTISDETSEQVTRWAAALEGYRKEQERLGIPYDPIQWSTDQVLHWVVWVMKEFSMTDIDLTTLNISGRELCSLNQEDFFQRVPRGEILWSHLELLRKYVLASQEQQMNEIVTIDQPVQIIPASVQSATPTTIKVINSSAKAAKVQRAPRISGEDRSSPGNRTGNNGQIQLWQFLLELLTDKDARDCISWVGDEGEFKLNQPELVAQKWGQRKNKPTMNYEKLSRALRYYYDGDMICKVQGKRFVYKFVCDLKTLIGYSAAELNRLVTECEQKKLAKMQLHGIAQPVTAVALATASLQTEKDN
The method in brief: as §1

Test [4] addresses T4, ERG (Homo sapiens, UniProt P11308 1-479).
T4 sequence: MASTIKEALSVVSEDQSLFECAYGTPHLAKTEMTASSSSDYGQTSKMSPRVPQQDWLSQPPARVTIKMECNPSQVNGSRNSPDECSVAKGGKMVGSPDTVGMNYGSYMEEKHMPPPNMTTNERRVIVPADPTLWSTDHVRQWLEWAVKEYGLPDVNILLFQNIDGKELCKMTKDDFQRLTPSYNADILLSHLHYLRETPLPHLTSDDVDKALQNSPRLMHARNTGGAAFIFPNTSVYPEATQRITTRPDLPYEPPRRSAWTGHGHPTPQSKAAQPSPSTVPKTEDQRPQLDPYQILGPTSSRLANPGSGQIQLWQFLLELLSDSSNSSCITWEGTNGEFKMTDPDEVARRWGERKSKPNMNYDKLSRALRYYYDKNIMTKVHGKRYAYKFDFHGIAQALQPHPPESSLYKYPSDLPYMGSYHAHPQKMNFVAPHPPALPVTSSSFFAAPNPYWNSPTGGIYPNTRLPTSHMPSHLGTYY
The gist of the method: as §1

Test [5] has as its target ELF1 (Homo sapiens, UniProt P32519 1-619). The method in brief: as §1
For test [6], the target named is T5, EHF (Homo sapiens, UniProt Q9NZC4 1-300).
T5 sequence: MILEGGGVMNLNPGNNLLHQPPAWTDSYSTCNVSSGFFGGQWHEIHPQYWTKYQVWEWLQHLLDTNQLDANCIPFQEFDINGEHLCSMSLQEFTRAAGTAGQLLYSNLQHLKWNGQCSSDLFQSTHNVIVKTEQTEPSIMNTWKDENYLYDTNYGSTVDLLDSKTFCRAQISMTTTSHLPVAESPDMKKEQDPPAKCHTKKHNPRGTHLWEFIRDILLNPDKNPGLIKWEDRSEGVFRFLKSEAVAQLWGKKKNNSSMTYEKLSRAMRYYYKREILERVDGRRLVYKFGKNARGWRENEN
The method in brief: as §1

The target of test [7] is SPI1 (Homo sapiens, UniProt P17947 1-270). The method in brief: as §1
In test [8] the target is SPIB (Homo sapiens, UniProt Q01892 1-262). The method in brief: as §1
SPIB, sequence (Q01892 whole entry): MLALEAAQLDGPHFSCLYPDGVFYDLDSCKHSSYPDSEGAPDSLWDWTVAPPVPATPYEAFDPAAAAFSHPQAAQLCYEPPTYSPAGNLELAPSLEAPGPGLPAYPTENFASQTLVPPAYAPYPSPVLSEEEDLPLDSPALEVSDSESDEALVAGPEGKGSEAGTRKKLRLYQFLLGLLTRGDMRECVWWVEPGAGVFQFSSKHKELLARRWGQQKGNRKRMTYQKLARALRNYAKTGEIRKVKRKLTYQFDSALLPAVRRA
The target in test [9] is T6, ELK3 (Homo sapiens, UniProt P41970 1-407).
T6 sequence: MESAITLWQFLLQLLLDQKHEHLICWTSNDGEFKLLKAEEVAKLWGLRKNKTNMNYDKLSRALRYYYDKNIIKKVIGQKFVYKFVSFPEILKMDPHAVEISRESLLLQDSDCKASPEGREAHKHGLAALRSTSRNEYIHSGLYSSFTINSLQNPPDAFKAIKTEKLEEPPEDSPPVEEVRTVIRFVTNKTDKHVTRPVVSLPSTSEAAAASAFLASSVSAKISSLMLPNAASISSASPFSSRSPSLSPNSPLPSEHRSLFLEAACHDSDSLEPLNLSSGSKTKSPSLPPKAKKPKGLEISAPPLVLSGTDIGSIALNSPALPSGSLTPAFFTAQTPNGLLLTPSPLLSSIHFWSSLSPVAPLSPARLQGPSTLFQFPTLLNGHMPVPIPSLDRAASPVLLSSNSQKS
The method in brief:
as §1

ELF1, sequence (P32519 whole entry): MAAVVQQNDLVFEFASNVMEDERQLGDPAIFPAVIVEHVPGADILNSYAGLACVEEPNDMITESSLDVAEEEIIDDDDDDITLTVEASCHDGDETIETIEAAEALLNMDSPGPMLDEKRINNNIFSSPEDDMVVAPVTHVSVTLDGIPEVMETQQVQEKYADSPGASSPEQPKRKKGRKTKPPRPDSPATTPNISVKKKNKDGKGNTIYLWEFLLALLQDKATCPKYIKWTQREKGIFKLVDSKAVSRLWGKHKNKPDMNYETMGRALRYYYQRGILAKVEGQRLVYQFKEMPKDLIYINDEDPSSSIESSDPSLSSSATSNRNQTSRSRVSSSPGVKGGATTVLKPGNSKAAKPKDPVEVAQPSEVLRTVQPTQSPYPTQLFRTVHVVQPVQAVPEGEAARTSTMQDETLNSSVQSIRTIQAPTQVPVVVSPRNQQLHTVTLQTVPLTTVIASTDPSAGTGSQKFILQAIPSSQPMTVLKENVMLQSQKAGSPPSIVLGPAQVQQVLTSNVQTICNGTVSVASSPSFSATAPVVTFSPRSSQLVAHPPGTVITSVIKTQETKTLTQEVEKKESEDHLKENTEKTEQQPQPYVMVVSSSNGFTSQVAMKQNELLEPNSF

Regarding GGTCTC, the binding signal in [1] was 2.92 fold enrichment (6-mer frequency, TF over GST control); in test [2], 2.66 fold enrichment (6-mer frequency, TF over GST control); in [3] it was 2.5 fold enrichment (6-mer frequency, TF over GST control); in test [4], 2.46 fold enrichment (6-mer frequency, TF over GST control); in test [5], 2.74 fold enrichment (6-mer frequency, TF over GST control); in [6] it was 2.55 fold enrichment (6-mer frequency, TF over GST control). The binding signal was 2.89 fold enrichment (6-mer frequency, TF over GST control) in [7]; 2.59 fold enrichment (6-mer frequency, TF over GST control) in [8]; 2.2 fold enrichment (6-mer frequency, TF over GST control) in test [9].

CACTTA: the binding signal in test [1] is 1.17 fold enrichment (6-mer frequency, TF over GST control); in test [2] it was 1.24 fold enrichment (6-mer frequency, TF over GST control); in test [3], 1.25 fold enrichment (6-mer frequency, TF over GST control); in [4], 1.22 fold enrichment (6-mer frequency, TF over GST control); in test [5], 1.27 fold enrichment (6-mer frequency, TF over GST control); in [6], 1.18 fold enrichment (6-mer frequency, TF over GST control). In addition, the binding signal was 1.21 fold enrichment (6-mer frequency, TF over GST control) in test [7]; 1.19 fold enrichment (6-mer frequency, TF over GST control) in test [8]; 1.2 fold enrichment (6-mer frequency, TF over GST control) in test [9].

In the case of ACCTTA, the binding signal was 1.34 fold enrichment (6-mer frequency, TF over GST control) in test [1]; 1.24 fold enrichment (6-mer frequency, TF over GST control) in test [2]; 1.19 fold enrichment (6-mer frequency, TF over GST control) in test [3]; 1.3 fold enrichment (6-mer frequency, TF over GST control) in test [4]; 1.2 fold enrichment (6-mer frequency, TF over GST control) in test [5]; 1.24 fold enrichment (6-mer frequency, TF over GST control) in test [6]. Further, the binding signal in [7] was 1.24 fold enrichment (6-mer frequency, TF over GST control); in [8], 1.21 fold enrichment (6-mer frequency, TF over GST control); in test [9], 1.13 fold enrichment (6-mer frequency, TF over GST control).

Consider AATATC, for which the binding signal in test [1] was 1.53 fold enrichment (6-mer frequency, TF over GST control); in test [2], 1.55 fold enrichment (6-mer frequency, TF over GST control); in [3] it was 1.66 fold enrichment (6-mer frequency, TF over GST control); in test [4] it was 1.66 fold enrichment (6-mer frequency, TF over GST control); in test [5] it was 1.55 fold enrichment (6-mer frequency, TF over GST control); in [6] it was 1.44 fold enrichment (6-mer frequency, TF over GST control). Moreover, the binding signal in test [7] was 1.51 fold enrichment (6-mer frequency, TF over GST control); in test [8], 1.52 fold enrichment (6-mer frequency, TF over GST control); in test [9], 1.49 fold enrichment (6-mer frequency, TF over GST control).

Consider TTTTCC, for which the binding signal is 1.9 fold enrichment (6-mer frequency, TF over GST control) in [1]; 1.68 fold enrichment (6-mer frequency, TF over GST control) in test [2]; 1.71 fold enrichment (6-mer frequency, TF over GST control) in [3]; 1.76 fold enrichment (6-mer frequency, TF over GST control) in test [4]; 1.6 fold enrichment (6-mer frequency, TF over GST control) in [5]; 1.76 fold enrichment (6-mer frequency, TF over GST control) in test [6]. Further, the binding signal in test [7] is 1.75 fold enrichment (6-mer frequency, TF over GST control); in test [8] it was 1.79 fold enrichment (6-mer frequency, TF over GST control); in [9], 1.82 fold enrichment (6-mer frequency, TF over GST control).

For the sequence AATCAC, the binding signal is 1.03 fold enrichment (6-mer frequency, TF over GST control) in test [1]; 1.08 fold enrichment (6-mer frequency, TF over GST control) in test [2]; 1.15 fold enrichment (6-mer frequency, TF over GST control) in test [3]; 1.08 fold enrichment (6-mer frequency, TF over GST control) in test [4]; 1.14 fold enrichment (6-mer frequency, TF over GST control) in test [5]; 1.08 fold enrichment (6-mer frequency, TF over GST control) in test [6]. The binding signal in test [7] is 1.12 fold enrichment (6-mer frequency, TF over GST control); in [8], 1.07 fold enrichment (6-mer frequency, TF over GST control); in test [9] it was 1.12 fold enrichment (6-mer frequency, TF over GST control).

CCTACG: the binding signal in test [1] was 1.34 fold enrichment (6-mer frequency, TF over GST control); in test [2], 1.41 fold enrichment (6-mer frequency, TF over GST control); in test [3] it was 1.39 fold enrichment (6-mer frequency, TF over GST control); in test [4] it was 1.33 fold enrichment (6-mer frequency, TF over GST control); in test [5], 1.32 fold enrichment (6-mer frequency, TF over GST control); in [6] it was 1.35 fold enrichment (6-mer frequency, TF over GST control). Also, the binding signal in test [7] is 1.25 fold enrichment (6-mer frequency, TF over GST control); in [8] it was 1.32 fold enrichment (6-mer frequency, TF over GST control); in [9] it was 1.68 fold enrichment (6-mer frequency, TF over GST control).
